In PubChem BioAssay AID920 (The Scripps Research Institute Molecular Screening Center, 2007):
The campaign covered roughly 200,000 compounds. About 700 (0.35%) were called active. The sample as a whole holds a higher share of actives than the screen did. Unmarked numbers belong to inactive results.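 The calls were made as follows: active = inhibition above a set limit, the mean inhibition across all tested compounds plus 3 SD (cut at about 34% in these data); inactive = the rest.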

experiment: STAT1 signaling inhibitors, primary screen, cell-based, HTS, luciferase reporter (AID 920); details: NIH 3T3 STAT1-luciferase reporter, IFN-gamma, luminescence; at 5.5 µM; hits give high values;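 also: 0% = IFN-gamma with DMSO and 100% = IFN-gamma with 300 µM nifuroxazide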

| Compound | inhibition |
| --- | --- |
| S=C(NCCc1ccccc1)N1CCn2cccc2C1c1ccncc1 (stereo not drawn) | 21.8% |
| S=C(Nc1ccc2c(c1)OCO2)N1CCCC1 | -9.5% |
| O=C(CSC(=S)N1CCOCC1)c1ccccc1 | -27.1% |
| O=C(CN1CCN(c2ccccn2)CC1)N1CCc2ccccc21 | -3.17% |
| COc1ccc(N2C(=O)CC(SC(C)C)C2=O)cc1 (stereo not drawn) | 2.11% |
| CC(C)(C)c1ccc(Oc2ccc(N)cc2)cc1 | 64.1% (active) |
| CCC(=O)Nc1ccccc1N1CCN(S(C)(=O)=O)CC1 | 2.52% |
| COc1ccc(C(=O)/C=C/Nc2ccccn2)cc1 | 82.5% (active) |
| O=C(CCN1CCN(c2ccccc2)CC1)NNC(=S)Nc1ccccc1 | 12.2% |
| c1ccc(C2CNCc3c2ccc2ccccc32)cc1 (stereo not drawn) | 14.8% |
| Cc1nc2ccccc2c(C)c1C(=O)c1ccc(F)cc1 | 15.9% |
| C=CCN(C(=O)c1cc(C)cc(C)c1)C1(C(=O)Nc2ccccc2)CCN(C(C)C)CC1 | -4.59% |
| Cn1c(-c2ccco2)nc2cc3ccccc3cc21 | 36.6% (active) |
| CCc1cc2c(N3CCN(c4nnc(CC)s4)CC3)ncnc2s1 | 51.2% (active) |
| CCN(CC)S(=O)(=O)c1ccc(C)c(NC(=O)COc2ccc(Br)cc2Cl)c1 | 0.32% |
| C[C@@H]1C[C@@H]2O[C@H]2/C=C\C=C\C(=O)Cc2c(Cl)c(O)cc(O)c2C(=O)O1 | 41.3% (active) |
| CCOC(=O)N1CCN(C(=O)C2CCN(Cc3ccc(OC)cc3OC)CC2)CC1 | 5.92% |
| O=C(COC(=O)CCc1ccc(S(=O)(=O)N2CCOCC2)cc1)Nc1cccc(Cl)c1 | -8.09% |
| Cn1c(=O)n(C)c2cc(C(=O)Nc3ccc4c(c3)OCO4)ccc21 | 35.6% (active) |
| CCNC(=O)COc1cc(C)c(Br)c(C)c1 | -0.94% |
| CC(=O)c1ccc(N2CCN(CC(=O)Nc3ccccc3N3CCOCC3)CC2)cc1 | 15% |
| COc1ccc(C(=O)Nc2ccccc2C(=O)N/N=C/c2ccc(O)c(OC)c2)cc1 | 99.9% (active) |
| COc1ccc(-c2noc(-c3cccc(OC)c3OC)n2)cc1OC | -49.2% |
| Nc1ccc(Oc2ccc(Cl)cc2)cc1 | -14.9% |
| CC(=O)c1cc(C#N)c(N2CCCCC2)nc1C | 2.46% |

| Compound | inhibition |
| --- | --- |
| Cc1cc(C(=O)Cn2cnc3cc([N+](=O)[O-])ccc3c2=O)c(C)n1CC1CCCO1 (stereo not drawn) | -2.94% |
| CCN(CC)C(=O)c1ccc(O)c(OC)c1 | 1.97% |
| COc1ccc([C@H]2[C@H](C(C)=O)N3N=Cc4ccccc4C3C23C(=O)OC(C)(C)OC3=O)cc1 (stereo partly drawn) | -13.7% |
| COc1ccccc1CNC(=O)c1ccc(SC)cc1OC | -9.83% |
| CCCCOc1ccc(C(=O)NCC(=O)OCC(=O)N2CCN(S(=O)(=O)c3ccc(C)cc3C)CC2)cc1 | -1.91% |
| C(=N\Nc1ccc2ccccc2n1)/c1ccc2c(c1)OCO2 | 68.7% (active) |
| COc1ccc(NC(=S)NCCN2CCC(C)CC2)cc1 | 4.93% |
| COc1ccc(C2=NN(C(=O)CCC(=O)O)C(c3cccs3)C2)cc1OC (stereo not drawn) | 3.75% |
| O=C(Nc1ccccc1N1CCN(C(=O)c2ccccc2)CC1)c1ccc2c(c1)OCO2 | 2.21% |
| O=C(COC(=O)c1ccc(F)cc1)Nc1nc2ccc([N+](=O)[O-])cc2s1 | -0.42% |
| Cc1ccc(N/C(N)=N/c2nc(C(F)(F)F)cc(C(F)(F)F)n2)cc1 | -12.9% |
| CCCC(=O)Nc1ccccc1N1CCN(C(=O)c2ccccc2)CC1 | 34.8% (active) |
| C/C(=N/NC(=O)C1COc2ccccc2O1)c1ccco1 (stereo not drawn) | -4.92% |
| CCc1cc2c(NC3CCCC3)ncnc2s1 | 22.1% |
| O=C(NC(Nc1nc2ccc([N+](=O)[O-])cc2s1)(C(F)(F)F)C(F)(F)F)c1ccccc1 | 60.6% (active) |
| NC(=O)C1CCN(Cc2nc3c(Br)cc(Br)cc3c(=O)[nH]2)CC1 | 3.52% |
| OCCC1CN(Cc2cccc(O)c2)CCN1CCc1ccccc1 (stereo not drawn) | 8.18% |
| O=C(CC1SC(=Nc2ccccc2F)N(CCN2CCOCC2)C1=O)Nc1ccc(F)cc1F (stereo not drawn) | 2.14% |
| O=C(c1cccc([N+](=O)[O-])c1)N1CCN(C(=O)c2ccco2)CC1 | 1.07% |
| CS(=O)(=O)N1CCC(C(=O)N2CCN(c3ccccc3)CC2)CC1 | 7.02% |
| COc1ccc(-c2csc(Nc3ccccn3)n2)cc1 | -12.9% |
| O=C(c1ccc(S(=O)(=O)c2ccccc2)cc1)N1CCCCCC1 | 14.2% |
| CCOc1cc(/C=C(/C#N)c2ccc(Cl)cc2)cc(Cl)c1OCC(=O)O | 47.4% (active) |
| S=C(Nc1ccc(Br)cc1Cl)N1CCC2(CC1)OCCO2 | -18.2% |
| CCOC(=O)C1(Cc2ccc(Cl)cc2)CCN(C(=O)C2=NNC(=O)CC2)CC1 | 2.27% |

| Compound | inhibition |
| --- | --- |
| COc1cc(/C=N/NC(=O)c2ccccc2)ccc1OS(=O)(=O)c1ccccc1 | -17.2% |
| O=C(C1CCN(C2CCN(Cc3ccc4cc(F)ccc4n3)CC2)CC1)N1CCCC1 | 2.2% |
| Cc1ncoc1C(=O)NCCC(c1ccccc1)c1ccccc1 | -1.04% |
| Cc1cccc(-n2c(SCC(=O)Nc3cccc(S(=O)(=O)NC4=NCCCCC4)c3)nc3ccccc3c2=O)c1C | -1.66% |
| CSc1ccc(CN(C)CC(=O)NCc2ccc(F)cc2)cc1 | -7.18% |
| COc1ccc(CCC(=O)OCC(=O)Nc2ccc(C)c(S(=O)(=O)N(C)C)c2)cc1 | 1.53% |
| CCn1c2ccccc2c2cc(NC(=O)COC(=O)c3cc(S(=O)(=O)N4CCCCC4)ccc3Cl)ccc21 | 5.58% |
| Clc1ccc2nc(CSc3ccccc3)cn2c1 | 35.4% (active) |
| Cc1ccc(-n2c(SCC(=O)Nc3ncc(Cl)cc3Cl)nc3ccccc32)cc1 | 12.4% |
| CC1CC(C)CN(C(=O)CSc2ccsc2[N+](=O)[O-])C1 (stereo not drawn) | 1.9% |
| Cc1ccsc1C(=O)OCC(=O)c1cc2ccccc2o1 | -6.53% |
| O=C(c1cn(-c2ccccc2)nc1-c1cc2ccccc2oc1=O)N1CCOCC1 | 2.66% |
| NS(=O)(=O)c1ccc(N2C(=O)C3C4CC(C(Br)C4Br)C3C2=O)cc1 (stereo not drawn) | 2.56% |
| COc1ccc(C2CC(c3cccs3)=NN2c2nc(C)c(C(C)=O)s2)cc1OC (stereo not drawn) | 34.5% (active) |
| CN(C)CCNC(CC(=O)Nc1ccc(Cl)c(Cl)c1)C(=O)O (stereo not drawn) | 0.9% |
| CCOc1ccc(OCc2ccc(C(=O)Nc3cccc(C)n3)o2)cc1 | -24.1% |
| Cc1cc(C)nc(Nc2ncn[nH]2)n1 | -2.94% |
| Cc1ccc2[nH]c(C)c(CCNC(=O)NC3CCCCC3)c2c1 | 8.57% |
| O=C(CN1C(=O)c2ccccc2S1(=O)=O)N1CCc2ccccc21 | 61.3% (active) |
| CCn1c(CSc2nc(C)cc(C)n2)nnc1SCC(N)=O | -4.79% |
| CCC1CCCCN1CCCNC(=O)c1cc2c(Cl)nc3ccccc3c2s1 (stereo not drawn) | -24.2% |
| Oc1ccc(-c2nncn2-c2ccccc2)cc1 | -0.73% |
| Cn1cccc1-c1nc2ccccc2n1C | -1.19% |
| CC1=C(C)CC(C(=O)NC(C)CCc2ccccc2)C(C(=O)O)C1 (stereo not drawn) | -0.81% |
| O=C(CSCc1ccccc1)N1CCc2ccccc21 | -41.3% |

| Compound | inhibition |
| --- | --- |
| Nc1ncc(-c2cc3ccccc3oc2=O)s1 | -72.7% |
| O=C(NNC(=O)C1CCN(c2ncccn2)CC1)c1ccccc1 | -0.55% |
| Cc1nn(C)cc1C(=O)Nc1ccccc1Br | -7.01% |
| NC(=O)Nc1ccccc1C(=O)NCCc1ccccc1 | -28.8% |
| CCn1c(SCC(=O)Nc2ccc(OC)c(OC)c2)nnc1-c1c[nH]c2ccccc12 | 3.46% |
| Cc1cccc(NS(=O)(=O)c2ccc(C)c(C(N)=O)c2)c1 | 14% |
| CCN(CC)S(=O)(=O)c1ccc(NC(=O)c2cccnc2Cl)c(NC(=O)c2cccnc2Cl)c1 | 10.8% |
| CCc1cc2c(SCC(=O)Nc3ncc(Cl)c(C)c3Cl)ncnc2s1 | -4.22% |
| O=C(O)CCC(=O)Nc1nc2ccc([N+](=O)[O-])cc2s1 | -0.97% |
| COc1cc2c(C(=O)N3CCN(C)CC3)c(CSc3ccccc3)n(C)c2cc1Br | 10.4% |
| O=C(Nc1nc2ccc([N+](=O)[O-])cc2s1)c1ccc(S(=O)(=O)N2CCCc3ccccc32)cc1 | 12.3% |
| O=C(O)c1ccc(N/N=C/c2ccc3ncccc3c2)cc1 | 37.4% (active) |
| CC1c2nc3ccccc3n2C(CC(=O)NCCCN2CCOCC2)C(=O)N1Cc1ccccc1 (stereo not drawn) | 6.33% |
| Cc1ccc2[nH]cc(CCNC(=O)c3ccc([N+](=O)[O-])cc3)c2c1 | -1.14% |
| CCOc1ncccc1C(=O)OCc1cn2cc(Cl)ccc2n1 | -9.01% |
| Cc1ccc(NC(=O)CN(C)CC(=O)Nc2cccc(F)c2)cc1[N+](=O)[O-] | 34.4% (active) |
| COc1ccc(-c2cn3ccsc3n2)cc1 | -38.6% |
| CCNC(=S)NNC(=O)c1ccc2ncccc2c1 | -9.62% |
| COc1ccc(-c2noc(-c3ccc(C)cc3)n2)cc1 | -36.1% |
| CC(C)/C=N/NC(=O)c1cc(Br)ccc1O | 11.2% |
| COc1ccc(C2CC(c3cccs3)=NN2C(=O)CSc2nncs2)cc1OC (stereo not drawn) | 17% |
| Cc1ccc(-c2cn3cc([N+](=O)[O-])ccc3n2)cc1 | -37.1% |
| COc1ccc(C(=O)Nc2ccccc2C(=O)N/N=C/c2ccccc2OC)cc1 | 58.5% (active) |
